In PubChem BioAssay (NCI):
Compounds without any hit were thinned out: in the full panel of roughly 83,000, 20% have a hit.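 Cell lines were cultured in 96-well plates, exposed to a single compound concentration, and assessed for percent growth 48 hours later.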 Unmarked numbers belong to inactive results. Active and inactive are the calls of the source. Rule for the calls: active = growth percent below 10; inactive = the rest.

Assays:
Experiment in all cases: NCI-60 one-dose screen, 48 h (100 = growth as untreated, 0 = no growth, -100 = all killed)
Settings in all cases: 10 µM unless noted
HT29 colon = system: HT29 colon
SNB-75 CNS = system: SNB-75 CNS
SNB-19 CNS = system: SNB-19 CNS
U251 CNS = system: U251 CNS
PC-3 prostate = system: PC-3 prostate
SK-MEL-5 melanoma = system: SK-MEL-5 melanoma
UACC-62 melanoma = system: UACC-62 melanoma
SK-MEL-28 melanoma = system: SK-MEL-28 melanoma
SK-MEL-2 melanoma = system: SK-MEL-2 melanoma
LOX IMVI melanoma = system: LOX IMVI melanoma

Compound | growth (HT29 colon) | growth (SNB-75 CNS) | growth (SNB-19 CNS) [%] | growth (U251 CNS) [%] | growth (PC-3 prostate) [%] | growth (SK-MEL-5 melanoma) | growth (UACC-62 melanoma) [%] | growth (SK-MEL-28 melanoma) [%] | growth (SK-MEL-2 melanoma) [%] | growth (LOX IMVI melanoma) [%]
O=C(N/N=C/c1ccc(Br)s1)c1[nH]c2ccc(Br)cc2c1-c1ccccc1 | 5.61% (active) | 39.5% | 31.3 | 24.4 | 28.8 | -27.3% (active) | 41.7 | 63.1 | 18.7 | –
CS(=O)(=O)c1ccc(-c2nc3ccccn3c2/C=N/Nc2nc(-c3ccc(Br)cc3)cs2)cc1 | 114% | 114% | 103 | 107 | 100 | 96.5% | 102 | – | 113 | 112
O=C(Oc1ccc2ccc(=O)oc2c1)c1ccc(Cl)cc1 | 115% | 112% | 93.2 | 106 | 103 | 101% | 97.3 | 109 | 113 | –
C#Cc1nc(C2=C(C)/C(=N/OCc3ccccc3)CC2)cs1 | 67% | -88.4% (active) | 72.8 | 37.6 | 82.3 | 85.7% | 62.5 | 94.6 | 98.7 | –
COC(=O)C(Cc1ccccc1)NS(=O)(=O)/N=C1\NC(=O)NC1=C(Cl)Cl (stereo not given) | 127% | 106% | 94.2 | 106 | 90 | 98.1% | 78.8 | 102 | – | –
C/C(=N\NC(N)=O)c1c(O)sc(=O)[nH]c1=O | 111% | 101% | 93.2 | 108 | 97 | 101% | 92.6 | 99.7 | 109 | –
C#Cc1nc(C2=C(C)C(OC(=O)CCC(=O)O)CC2)cs1 (stereo not given) | 125% | 98.3% | 104 | 106 | 102 | 101% | 95.3 | 115 | 114 | –
O=C(CN1C(=O)/C(=C/c2ccccc2)SC1=S)N1CCOCC1 | 112% | 98.9% | 99 | 102 | 108 | 97% | 93.4 | 96.5 | 125 | –
C#Cc1nc(C2=C(C)C(O)/C(=N/O)C2)cs1 (stereo not given) | 113% | -85.7% (active) | 109 | 109 | 101 | 94.9% | 88 | 111 | 103 | –
